Assay results from ChEMBL document CHEMBL4513135, “CO-ADD screening of IQOG CSIS (Spain) compounds”.
Entries with a potency or affinity are not part of this list.

System: Staphylococcus aureus
Conditions: Concentration 32 ug.mL-1; ASSAY_TEST Inhibition of Bacterial Growth; detection method Absorption (OD600); MEDIA CAMHB; plate type 384well; NBS; CORNING #3640; time 18 hr

Going from `N#CC1=C(N)Oc2c(ccc3ccccc23)C1c1ccccc1` (stereo not given) to `COc1cccc(C2C(C#N)=C(N)Oc3c2ccc2ccccc32)c1` (stereo not given), the Inhibition rises from 23.38% to 23.52%.

First: C=CCNc1nc(N)c(C#N)cc1C#N
Second: N#Cc1cc(C#N)c(NCc2ccccc2)nc1N
The Inhibition of the first is higher: 40.4% for the first, 27.12% for the second.

Going from `N#Cc1c(N)nc(N)c(C#N)c1-c1ccccc1` to `N#Cc1c(N)nc(NCc2ccccc2)c(C#N)c1-c1ccccc1`, the Inhibition falls from 24.97% to -2.03%.

First: O=Cc1c[nH]c2ccccc12 [3-FORMYLINDOLE]
Second: O=C(NNCc1c[nH]c2ccccc12)c1cccc2ccccc12
The Inhibition of the first is higher: 16.72% for the first, -2.49% for the second.

First: C#CCN(C)c1nc(OC)c(C#N)c(-c2ccccc2)c1C#N
Second: COc1nc(NC(C)=O)c(C#N)c(-c2ccccc2)c1C#N
The Inhibition of the first is higher: 44.46% for the first, 21.1% for the second.

First: N#Cc1cc(C#N)c(N2CCC(Cc3ccccc3)CC2)nc1N
Second: C#CCN(C)c1nc(NCCC2CCN(Cc3ccccc3)CC2)c(C#N)cc1C#N.Cl
The Inhibition of the first is lower: -2.68% for the first, 16.92% for the second.

Going from `CNCc1cc2cc(OC)ccc2n1C.Cl` to `CCOC(=O)C1=C(C)OC(N)=C(C#N)C1c1ccc(OC)cc1` (stereo not given), the Inhibition falls from 10.42% to 9.52%.

Compared with `N#CC1(Br)C(=NBr)Oc2ccc3ccccc3c2C1c1ccccc1[N+](=O)[O-]` (stereo not given), `N#C[C@]1(Br)C(=N)Oc2ccc3ccccc3c2[C@@H]1c1ccc([N+](=O)[O-])cc1` is higher in Inhibition: 23.03% for the first, 26.21% for the second.

Compared with `Cc1ccc(-c2c(C#N)c(N)nc3c2S(=O)(=O)OC3(C)C)cc1`, `CC1=C(CO)C(c2ccc(C#N)cc2)C(C#N)=C(N)O1` (stereo not given) is lower in Inhibition: 9.98% for the first, 9.52% for the second.

Going from `N#Cc1cc2c(N)c3c(nc2nc1Cl)CCN(Cc1ccccc1)C3` to `CCOc1nc2nc(C)c(C=C3CCN(Cc4ccccc4)CC3)cc2c(-c2ccccc2)c1C#N`, the Inhibition rises from 31.61% to 33.88%.

Going from `Cl.NNN1CCc2ccccc21` to `CSC1=NC2(CC2c2ccccc2)C(=O)N1` (stereo not given), the Inhibition falls from 25.31% to 10.34%.

Compared with `N#C/C(=C\c1ccccc1Cl)C(=O)c1ccccc1`, `NNC(=O)C1(NC(=O)c2ccccc2)CC1c1cccc(O)c1` (stereo not given) is lower in Inhibition: 33.12% for the first, 12.61% for the second.

Compared with `COC1=C(C#N)C(c2ccccc2)C(C=O)=C(Cl)N1` (stereo not given), `COc1ccc(C2C(C#N)=C(N)Oc3ccc4ccccc4c32)cc1OC` (stereo not given) is lower in Inhibition: 40.42% for the first, 19.72% for the second.

Compared with `COc1ccc(-c2cc(-c3cc4ccccc4nc3Cl)cc(=O)[nH]2)cc1`, `Cn1c(C(=O)NCc2ccccc2)cc2cc(OCCCC3CCN(Cc4ccccc4)CC3)ccc21` is lower in Inhibition: 22.93% for the first, 21.45% for the second.

First: CCOC(=O)C1=C(C)OC(N)=C(C#N)C1c1ccco1 (stereo not given)
Second: CCOC(=O)C1=C(C)Oc2nc3c(c(N)c2C1c1ccc(O)c(OC)c1)CCC3 (stereo not given)
The Inhibition of the first is higher: 7.79% for the first, -3.09% for the second.

Compared with `C/C=C(/C#N)C(=O)OC`, `CC(C)(C)OC(=O)Nc1ccccn1` is higher in Inhibition: -6.91% for the first, 38.41% for the second.

Going from `CCCCCCC(C)NNC(=O)c1cc2ccccc2[nH]1` (stereo not given) to `CN(C)c1cccc(C(=O)c2cccc(N(C)C)c2)c1`, the Inhibition rises from -0.84% to 23.31%.

Compared with `C#CCNc1ccc(Cl)nn1`, `C#CCN(C)c1nc(Sc2ccccc2)c(C#N)c(-c2ccccc2)c1C#N` is lower in Inhibition: 21.22% for the first, 6.49% for the second.

Going from `Cn1ccnc1C1c2ccc3cccnc3c2Oc2nc3c(c(N)c21)CCCCC3` (stereo not given) to `Cc1nn(-c2ccccc2)c2ncn3nc(-c4ccccc4)nc3c12`, the Inhibition falls from 21.02% to 11.88%.

Going from `N#Cc1cc2c(N)n[nH]c2nc1N` to `C#CCN(C)c1nc(NC2CCN(Cc3ccccc3)CC2)c(C#N)c(-c2ccccc2)c1C#N`, the Inhibition falls from 14.97% to 0.44%.

System: Escherichia coli
Conditions: Concentration 32 ug.mL-1; ASSAY_TEST Inhibition of Bacterial Growth; detection method Absorption (OD600); MEDIA CAMHB; plate type 384well; NBS; CORNING #3640; time 18 hr

Going from `N#CC1=C(N)Oc2c(ccc3ccccc23)C1c1ccccc1` (stereo not given) to `COc1cccc(C2C(C#N)=C(N)Oc3c2ccc2ccccc32)c1` (stereo not given), the Inhibition falls from -4.89% to -8.01%.

First: C=CCNc1nc(N)c(C#N)cc1C#N
Second: N#Cc1cc(C#N)c(NCc2ccccc2)nc1N
The Inhibition of the first is higher: -12.52% for the first, -14.28% for the second.

Going from `N#Cc1c(N)nc(N)c(C#N)c1-c1ccccc1` to `N#Cc1c(N)nc(NCc2ccccc2)c(C#N)c1-c1ccccc1`, the Inhibition rises from -10.66% to -5.8%.

Going from `O=Cc1c[nH]c2ccccc12` [3-FORMYLINDOLE] to `O=C(NNCc1c[nH]c2ccccc12)c1cccc2ccccc12`, the Inhibition falls from 17.3% to 3.58%.

Going from `C#CCN(C)c1nc(OC)c(C#N)c(-c2ccccc2)c1C#N` to `COc1nc(NC(C)=O)c(C#N)c(-c2ccccc2)c1C#N`, the Inhibition falls from -5.76% to -7.58%.

Going from `N#Cc1cc(C#N)c(N2CCC(Cc3ccccc3)CC2)nc1N` to `C#CCN(C)c1nc(NCCC2CCN(Cc3ccccc3)CC2)c(C#N)cc1C#N.Cl`, the Inhibition rises from -8.44% to -3.04%.

Compared with `CNCc1cc2cc(OC)ccc2n1C.Cl`, `CCOC(=O)C1=C(C)OC(N)=C(C#N)C1c1ccc(OC)cc1` (stereo not given) is lower in Inhibition: -0.77% for the first, -2.05% for the second.

Compared with `N#CC1(Br)C(=NBr)Oc2ccc3ccccc3c2C1c1ccccc1[N+](=O)[O-]` (stereo not given), `N#C[C@]1(Br)C(=N)Oc2ccc3ccccc3c2[C@@H]1c1ccc([N+](=O)[O-])cc1` is higher in Inhibition: -25.63% for the first, 11.8% for the second.

Going from `Cc1ccc(-c2c(C#N)c(N)nc3c2S(=O)(=O)OC3(C)C)cc1` to `CC1=C(CO)C(c2ccc(C#N)cc2)C(C#N)=C(N)O1` (stereo not given), the Inhibition rises from 6.38% to 17.18%.

Going from `N#Cc1cc2c(N)c3c(nc2nc1Cl)CCN(Cc1ccccc1)C3` to `CCOc1nc2nc(C)c(C=C3CCN(Cc4ccccc4)CC3)cc2c(-c2ccccc2)c1C#N`, the Inhibition falls from -4.39% to -8.83%.

Compared with `Cl.NNN1CCc2ccccc21`, `CSC1=NC2(CC2c2ccccc2)C(=O)N1` (stereo not given) is lower in Inhibition: 10.83% for the first, 2.43% for the second.

Compared with `N#C/C(=C\c1ccccc1Cl)C(=O)c1ccccc1`, `NNC(=O)C1(NC(=O)c2ccccc2)CC1c1cccc(O)c1` (stereo not given) is lower in Inhibition: 20.31% for the first, 5.57% for the second.

Compared with `COC1=C(C#N)C(c2ccccc2)C(C=O)=C(Cl)N1` (stereo not given), `COc1ccc(C2C(C#N)=C(N)Oc3ccc4ccccc4c32)cc1OC` (stereo not given) is lower in Inhibition: -6.81% for the first, -23.42% for the second.

Compared with `COc1ccc(-c2cc(-c3cc4ccccc4nc3Cl)cc(=O)[nH]2)cc1`, `Cn1c(C(=O)NCc2ccccc2)cc2cc(OCCCC3CCN(Cc4ccccc4)CC3)ccc21` is higher in Inhibition: -12.6% for the first, -9.22% for the second.

First: CCOC(=O)C1=C(C)OC(N)=C(C#N)C1c1ccco1 (stereo not given)
Second: CCOC(=O)C1=C(C)Oc2nc3c(c(N)c2C1c1ccc(O)c(OC)c1)CCC3 (stereo not given)
The Inhibition of the first is lower: -14.37% for the first, -6.01% for the second.

First: C/C=C(/C#N)C(=O)OC
Second: CC(C)(C)OC(=O)Nc1ccccn1
The Inhibition of the first is lower: -6.93% for the first, -0.38% for the second.

First: CCCCCCC(C)NNC(=O)c1cc2ccccc2[nH]1 (stereo not given)
Second: CN(C)c1cccc(C(=O)c2cccc(N(C)C)c2)c1
The Inhibition of the first is lower: 6.64% for the first, 7.89% for the second.

Going from `C#CCNc1ccc(Cl)nn1` to `C#CCN(C)c1nc(Sc2ccccc2)c(C#N)c(-c2ccccc2)c1C#N`, the Inhibition rises from -28.17% to 1.09%.

Compared with `Cn1ccnc1C1c2ccc3cccnc3c2Oc2nc3c(c(N)c21)CCCCC3` (stereo not given), `Cc1nn(-c2ccccc2)c2ncn3nc(-c4ccccc4)nc3c12` is higher in Inhibition: -10.34% for the first, 13.25% for the second.

First: N#Cc1cc2c(N)n[nH]c2nc1N
Second: C#CCN(C)c1nc(NC2CCN(Cc3ccccc3)CC2)c(C#N)c(-c2ccccc2)c1C#N
The Inhibition of the first is higher: 10.46% for the first, -3.84% for the second.
